The values that follow come from PubChem BioAssay (NCATS).

Inconclusive results are not listed. Values without a mark were called inactive. Activity calls are given as the source filed them. Calls follow the shape of the dose curve; as a rule, active = well fitted inhibition curve with a large enough effect; inconclusive = small, poorly fitted or top-dose-only effect; inactive = flat fitted curve, though single readings scatter.

Common to all, as to experiment: Cytotoxic Profiling of Annotated Libraries Using Quantitative High-Throughput Screening (AID 1296008); also: nearly all actives have a fitted effect of over 60% in size
Holding throughout (settings): Five cell lines viability, CellTiter-Glo ATP luminescence, 48-72 h; max response: stronger effect = lower value

For one assay, the system named is HaCat. The method, boiled down: (§1)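 Compounds were pin-transferred onto cells and incubated 48 or 72 hr at 37 degree Celsius, 95% humidity. CellTiter-Glo was added, plates sat 10 min at room temperature, then ATP-coupled luminescence was imaged as the viability read-out.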
Another assay deals with KB-3-1. Summed up: as §1
Another assay has as its system NIH3T3. The method, boiled down:
as §1
% is scaled to controls: 0 for no effect and ±100 for the full control effect; potency is read from the fitted curve at half-maximal effect.

For the compound `CC(=O)N1CCN(C(=O)Cc2ccc(Nc3ncc(F)c(Nc4ccc(C(=O)Nc5ccccc5Cl)cc4)n3)cc2)CC1`, the Potency with HaCat was 4.11 µM (active); with KB-3-1 it was 5.17 µM (active).
Regarding `FC(F)(F)c1cc(-c2ncn(/C=C\c3nnco3)n2)cc(C(F)(F)F)c1`, the figures for the max response with HaCat and in the assay with KB-3-1 were -20% and -19.3%, respectively.
For `Cc1csc(NC(=O)c2ccc(COc3cccc(Cl)c3)o2)n1`, the max response in the assay on HaCat is 2.26%; in the assay with KB-3-1, -1.89%.
In the case of `CC(=O)C12OC(C)(C)OC1CC1C3CCC4=CC(=O)C=CC4(C)C3(F)C(O)CC12C` (configuration not stated), in the assay on HaCat, the max response was -3.19%. Besides, in the assay on KB-3-1, the outcome was inactive.
Consider `COc1ncc(Nc2ncc([C@H](C)N3CCN(S(C)(=O)=O)CC3)cc2-c2nc(C)nc(N)n2)cc1F`, for which the Potency with HaCat is 0.146 µM (active); in the assay on KB-3-1 it was 6.51 µM (active).
Turning to `CNS(=O)(=O)c1ccccc1Nc1nc(Nc2ccc(N3CCN(C)CC3)cc2OC)ncc1Cl`, the Potency with HaCat was 2.59 µM (active); with KB-3-1 it was 0.92 µM (active).
With `O=C(CC(c1ccccc1)c1ccccc1)N1CCN(C(c2ccccc2)c2ccccc2)CC1`, the max response in the assay on HaCat is -29%. In addition, the Potency with KB-3-1 was 18.4 µM (active).
Turning to `CC(C)(C(=O)NCC(F)(F)C(F)(F)F)C(=O)NC1C(=O)Nc2ccccc2-c2ccccc21` (configuration not stated), the Potency is 16.4 µM (active) in the assay on HaCat and 18.4 µM (active) with KB-3-1.
Regarding `CN(CCc1ccc(Nc2ncc(-c3cccnc3)s2)cc1)Cc1ccccc1`, the max response in the assay on HaCat is -1.85%; in the assay with KB-3-1, -12.1%.
For `CC(O)/C=C/C1(O)C2(C)COC1(C)CC(O)C2` (configuration not stated), in that order: -4.33% and -4.44%.
On to `COc1ccc(C(=O)C2CCN(CC(=O)N(Cc3nc4c(c(=O)[nH]3)COCC4)CC3CC3)CC2)cc1`, for which the max response in the assay on HaCat is -5.45%; in the assay on KB-3-1, 9.05%.
`COc1cc2ncnc(Nc3cccc(Cl)c3F)c2cc1OC(=O)N1CCN(C)C[C@H]1C`: the max response is -86.6% in the assay on HaCat and -86.1% in the assay on NIH3T3. Further, the result in the assay with KB-3-1 was inactive.
As to `COc1ccc(C(=O)n2c(C)c(Cc3cccc(O[C@@H](C)C(=O)O)c3)c3cc(OC(F)(F)F)ccc32)cc1`, the max response is -6.22% in the assay with HaCat, 0.537% with KB-3-1 and 2.93% with NIH3T3.
In the case of `CC(C)CC(=O)OC1OC=C(CO[C@@H]2O[C@H](CO)[C@@H](O)[C@H](O)[C@H]2O)C2CC(O)C(O)(CO)C12` (some centres not stated), the max response with HaCat was -4.52%; in the assay with KB-3-1, 2.5%; with NIH3T3, -2.63%.
On to `C/C(=C\CCC1(C)C2CCC(C2)C1(C)O)C(=O)O` (configuration not stated), for which the max response with HaCat is 0.481%; in the assay with NIH3T3, 3.29%. Further, the compound was classed as inactive in the assay with KB-3-1.
As to `C/C=C/C=C/C(O)=C1\C(O)=C(C)C(=O)[C@@]2(C)OC(=O)[C@@](C)(NC(=O)/C=C/C(=O)O)[C@@H]12`, the max response in the assay with HaCat was -17.6%; in the assay with KB-3-1 it was -1.41%; in the assay on NIH3T3, -1.65%.
For `C[C@@H](O)[C@H](NC(=O)c1ccc(C#Cc2ccc(CN3CCOCC3)cc2)cc1)C(=O)NO`, the max response in the assay on HaCat was -21.7%; in the assay with NIH3T3, 3.18%. For the same compound, the compound was classed as inactive in the assay on KB-3-1.
For `O=C(CC1C(=O)Nc2ccccc21)OC[C@H]1O[C@@H](OCCc2ccc(O)cc2)[C@H](O)[C@@H](O)[C@@H]1O` (some centres not stated), the max response was -16.5% with HaCat and -0.494% in the assay with NIH3T3. Besides, the result in the assay on KB-3-1 was inactive.
In the case of `C[C@@H]1CN(Cc2ncccn2)C[C@H]1c1nc2c(cnn2C2CCOCC2)c(=O)[nH]1`, the values for the max response with HaCat, with KB-3-1 and with NIH3T3 were 0.321%, -1.41% and -4.05%, respectively.
As to `CCOc1cc2ncc(C#N)c(Nc3ccc(F)c(Cl)c3)c2cc1NC(=O)/C=C/CN(C)C`, the values for the Potency with HaCat, in the assay on KB-3-1 and with NIH3T3 were 0.0259 µM (active), 5.8 µM (active) and 3.66 µM (active), respectively.
`COC1C(CO)OC(n2cnc3c(=O)[nH]cnc32)C1O` (configuration not stated): the max response in the assay with HaCat is -1.42%; with KB-3-1 it was 2.15%; in the assay on NIH3T3, -5.01%.
With `Cc1cc(Nc2ncc3cc(-c4c(Cl)cccc4Cl)c(=O)n(C)c3n2)ccc1F`, the figures for the Potency with HaCat, in the assay on KB-3-1 and in the assay with NIH3T3 were 5.8 µM (active), 2.59 µM (active) and 1.46 µM (active), respectively.
Regarding `CC1CCC2(C(=O)O)CCC3(C)C(=CCC4C5(C)CCC(O)C(C)(CO)C5CCC43C)C2C1(C)O` (configuration not stated), the max response was 1.16% with HaCat, -0.678% with KB-3-1 and 1.81% in the assay with NIH3T3.
With `O=C(OC[C@@]1(O)CO[C@@H](O[C@H]2[C@H](Oc3ccc(O)cc3)O[C@H](CO)[C@@H](O)[C@@H]2O)[C@@H]1O)c1ccc(O)cc1`, the max response is -0.439% in the assay with HaCat, -1.14% in the assay on KB-3-1 and -2.03% in the assay on NIH3T3.
Turning to `Nc1ccc(-c2cccc3c(=O)cc(N4CCOCC4)oc23)cc1`, the results for the Potency with HaCat, with KB-3-1 and in the assay with NIH3T3 were 6.51 µM (active), 20.6 µM (active) and 8.2 µM (active), respectively.
Turning to `CCN1CCN(Cc2ccc(NC(=O)c3ccc(C)c(NC(=O)c4cncc(-c5cccs5)c4)c3)cc2C(F)(F)F)CC1`, the Potency was 0.92 µM (active) in the assay on HaCat, 14.6 µM (active) with KB-3-1 and 1.16 µM (active) with NIH3T3.
